Screening data (PubChem BioAssay)
Most compounds without a hit are left out; they make up all but 2.8% or so of the library.
DAGLB inh = diacylglycerol lipase beta (human) inhibition; Q8NCG7; HEK293T DAGLB membrane lysate, EnzChek fluorogenic substrate; inhibition, % at 5.17 µM; 340,000 tested, 0.059% active; in the data active = inhibition above about 34%;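 note: 0% = enzyme with vehicle and 100% = wells lacking enzyme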
Target sequence (Q8NCG7 whole entry, looked up): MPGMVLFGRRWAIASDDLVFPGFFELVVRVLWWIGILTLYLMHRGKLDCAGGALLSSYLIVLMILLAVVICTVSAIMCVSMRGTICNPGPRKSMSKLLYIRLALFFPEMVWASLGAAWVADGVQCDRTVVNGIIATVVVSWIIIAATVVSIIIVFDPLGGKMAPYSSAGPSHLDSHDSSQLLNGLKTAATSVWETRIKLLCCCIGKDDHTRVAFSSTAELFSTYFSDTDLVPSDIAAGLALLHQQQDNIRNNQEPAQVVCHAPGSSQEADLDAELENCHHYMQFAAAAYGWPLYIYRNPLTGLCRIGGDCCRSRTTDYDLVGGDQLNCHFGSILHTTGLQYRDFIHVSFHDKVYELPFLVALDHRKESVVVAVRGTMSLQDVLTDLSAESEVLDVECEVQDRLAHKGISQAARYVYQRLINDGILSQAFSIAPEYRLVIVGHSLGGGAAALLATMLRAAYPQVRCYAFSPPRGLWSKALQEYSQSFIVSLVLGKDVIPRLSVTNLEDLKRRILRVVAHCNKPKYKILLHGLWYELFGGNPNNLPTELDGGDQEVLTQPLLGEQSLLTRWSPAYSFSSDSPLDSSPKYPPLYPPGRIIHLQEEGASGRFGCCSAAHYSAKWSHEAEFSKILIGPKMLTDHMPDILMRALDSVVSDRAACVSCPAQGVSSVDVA
PAFAH2 FP inh = inhibitors of human PAFAH2. Q99487. recombinant PAFAH2, FP-rhodamine activity probe, fluorescence polarization. inhibition, % at 3.39 µM. 340,000 tested, 0.99% active. AID 492956;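 active = inhibition above the mean over all tested compounds plus 3 SD, cut at about 30% in these data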;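 note: inhibitors block probe labeling of enzyme so polarization drops; 0% = enzyme with DMSO and 100% = wells lacking PAFAH2 protein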
HTRA1 inhibitor = inhibitors of human serine peptidase HTRA1 | recombinant HTRA1, FP-rhodamine activity-based probe, fluorescence polarization | inhibition, % at 5.96 µM | Q92743 | AID 504803 | 340,000 tested, 0.5% active; in the data active = inhibition above about 36%;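 note: 0% = enzyme with DMSO and 100% = wells lacking enzyme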
PAFAH1B2 inh = blocks human PAF acetylhydrolase 1b catalytic subunit 2. inhibition, % at 3.39 µM. P68402. recombinant PAFAH1B2, FP-rhodamine activity probe, fluorescence polarization. 340,000 tested, 1.2% active;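 active = inhibition above the mean of all tested compounds plus 3 SD, cut at about 24% in these data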;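 note: 0% = enzyme with DMSO and 100% = wells lacking PAFAH1B2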
PAFAH1B3 FP inh = blocks human PAF acetylhydrolase 1B catalytic subunit 3 | 340,000 tested, 0.28% active | inhibition, % at 3.39 µM | recombinant PAFAH1B3, FP-rhodamine probe, fluorescence polarization | Q15102;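 active = inhibition above the screen-wide average of all tested compounds plus 3 SD, cut at about 25% in these data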;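 note: 0% = enzyme with DMSO only and 100% = wells lacking PAFAH1B3 protein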
pPAFAH inh = inhibitors of human plasma PAF acetylhydrolase (pPAFAH). Q13093. recombinant pPAFAH, FP-rhodamine probe fluorescence polarization. inhibition, % at 3.39 µM. 330,000 tested, 1.5% active;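 active = inhibition above the mean inhibition across the screen plus 3 SD, cut at about 25% in these data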;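 note: inhibitors block binding of the rhodamine activity-based probe so polarization drops; 0% = enzyme with DMSO and 100% = wells lacking pPAFAH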
PAFAH2 confirm = confirmation of human PAFAH2 inhibitors; 2,300 tested, 65% active; AID 493030; shares compounds with PAFAH2 FP inh; recombinant PAFAH2, FP-rhodamine activity probe, fluorescence polarization; inhibition, % at 3.39 µM;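 active = mean inhibition over three repeats above a set limit taken from the earlier primary screen, cut at about 30% in these data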;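 note: inhibitor blocks binding of rhodamine activity probe so polarization falls; 0% = enzyme with DMSO and 100% = wells lacking PAFAH2 protein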
An asterisk follows results filed as active; . = no result given.

SMILES | DAGLB inh | PAFAH2 FP inh | HTRA1 inhibitor | PAFAH1B2 inh | PAFAH1B3 FP inh | pPAFAH inh | PAFAH2 confirm
O=C(Nc1cccc(C(=O)N2CCCC2)c1)C1CC1 | -4 | -2 | -4 | -1 | 0 | . | .
CCOC(=O)c1ccc(CNC(=O)c2cc(COc3ccccc3SC)on2)o1 | -1 | -4 | -16 | 2 | -6 | -1 | .
O=C(O)c1cc2cc(Oc3ccccc3)ccc2[nH]1 | 4 | -4 | -3 | 12 | 2 | 10 | .
COc1ccccc1/C=C/C(=O)OCC(=O)N1c2ccccc2CC1C (stereo not given) | -11 | 34* | -27 | -1 | -2 | -1 | 12
O=C(NN=C1CCCC1)c1ccc(Cl)cc1 | -13 | 0 | 5 | 4 | 2 | -6 | .
Cc1cc(C(=O)OCC(=O)NC(C)c2ccccc2)c(C)o1 (stereo not given) | -3 | 32* | 1 | 3 | 6 | 3 | 21
O=C(COC(=O)c1cc(Cl)ccc1[N+](=O)[O-])NCc1ccc(Cl)cc1Cl | 0 | 30* | -7 | 9 | 5 | 1 | 25
COC(=O)Nc1nc(-c2ccccc2)c(C(=O)c2ccccc2)s1 | -1 | 53* | -13 | 17 | -3 | 0 | 50*
COc1ccc(-c2noc(CCC(=O)N3CCN(c4cccc(F)c4)CC3)n2)cc1 | -2 | 1 | 3 | 3 | 5 | 5 | .
COC(=O)c1sccc1NS(=O)(=O)c1ccccc1 | 0 | 1 | 2 | 2 | 5 | 3 | .
O=C(COc1ccc(-n2cnnn2)cc1)Nc1ccc(F)c(F)c1 | 2 | 6 | -3 | 7 | 7 | -1 | .
O=C(COC(=O)/C=C/c1ccccc1)Nc1cc(C(F)(F)F)ccc1N1CCOCC1 | -1 | 56* | 2 | -1 | 4 | 4 | 57*
O=C(COC(=O)c1cccc(S(=O)(=O)N2CCOCC2)c1)Nc1ccc(Cl)cn1 | 1 | 64* | -2 | 2 | 5 | 3 | 47*
O=C(COC(=O)c1ccco1)NCc1ccccc1Cl | 0 | 58* | 1 | 3 | 1 | -5 | 38*
CC(=O)NC(C)C12CC3CC(CC(C(=O)O)(C3)C1)C2 (stereo not given) | 1 | -1 | 1 | -1 | 3 | 5 | .
COc1ccc(OC)c(CCNC(=O)CCCc2nnc3n(C)c(=O)c4sccc4n23)c1 | 0 | 2 | -9 | 5 | 7 | 8 | .
CCc1ccc(CN(C)Cc2nc(COc3ccccc3)no2)nc1 | 0 | 30* | -2 | 0 | 8 | 10 | 13
Cc1cccc(N2CCN(C(=O)c3ccc(Cl)c(NC4=NC5CS(=O)(=O)CC5S4)c3)CC2C)c1 (stereo not given) | 1 | -2 | 9 | 6 | 2 | 4 | .
O=C(COC(=O)C1=Cc2ccccc2OC1)NCc1ccccc1 | -5 | 31* | -1 | 2 | 0 | 3 | 23
CN(C)C(CNC(=O)c1ccc(NC(=O)CC#N)cc1)c1ccccc1 (stereo not given) | -2 | -11 | -8 | 1 | 2 | 2 | .
CCN(CC)c1ccc(NC(=O)COC(=O)c2cccs2)cc1 | -5 | 26 | 0 | 6 | 9 | 12 | .
COc1ccc(-c2oc3ccccc3c2C#CC(C)(C)O)cc1 | -4 | -6 | -54 | -2 | -1 | 10 | .
O=S(=O)(Nc1c(O)ccc2ccccc12)c1cccc2ccccc12 | 4 | 32* | -1 | 6 | 20 | 12 | 16
O=C(NC12CC3CC(CC(C3)C1)C2)c1cncc(O)c1 | 1 | 38* | 4 | 22 | 18 | 3 | 20
Cc1[nH]c2ccccc2c1C(C#N)(C#N)C1C(=O)c2ccccc2C1=O | 13 | 31* | 27 | 9 | 8 | 13 | 28
SMILES | DAGLB inh | PAFAH2 FP inh | HTRA1 inhibitor | PAFAH1B2 inh | PAFAH1B3 FP inh | pPAFAH inh | PAFAH2 confirm
CCC(=O)Nc1cccc(-c2nc3ccccc3c(=O)o2)c1 | 2 | 20 | 0 | 0 | 6 | -2 | .
CC(=O)OCC1=C(C(=O)O)N2C(=O)[C@@H](NC(=O)Cc3ccccc3)[C@H]2SC1 | 0 | 18 | 6 | 5 | 13 | . | .
O=C(COC(=O)c1ccc(CNS(=O)(=O)c2ccc(F)c(Cl)c2)cc1)NCC1CCCCC1 | -3 | 59* | -7 | 5 | 4 | 7 | 66*
CCN(c1cccc(C)c1)S(=O)(=O)c1ccc2c(c1)NC(=O)CCS2 | 1 | 48* | -5 | 5 | 0 | 9 | 35*
Cc1cccc(/C(N)=N/OC(=O)c2cccs2)c1 | -8 | 45* | -10 | 4 | -2 | 4 | 30*
COc1ccc(C(=O)N/N=C/c2ccc(OC)c(COc3ccc(F)cc3)c2)cc1 | 1 | -24 | -46 | -5 | 7 | 9 | .
Cc1ccc(S(=O)(=O)N2CCCCC2)cc1NC(=O)COC(=O)c1ccc(O)cc1 | -2 | 60* | -9 | 8 | 6 | 15 | 67*
O=C(Nc1cc([N+](=O)[O-])ccc1O)c1cccc([N+](=O)[O-])c1 | 1 | 6 | 5 | 3 | 11 | 5 | .
O=C(Nc1ccc(Cl)cc1)[C@@H]1[C@@H]2C(=O)N(c3ccc(Cl)cc3)C(=O)[C@@H]2[C@H]2C=CC=NN21 | 11 | 33* | -9 | -2 | 3 | 24 | -3
C=CCC[C@H](Cc1ccc(F)cc1)C(=O)OC[C@@H](Cc1c[nH]c2ccccc12)NC(=O)[C@@H](CC=C)CC(=O)N[C@@H](CO)Cc1ccccc1 | -1 | -3 | -23 | 2 | -8 | 14 | .
COCCCNC(=O)c1ccc2c3c(onc13)-c1ccccc1C2=O | 17 | -4 | 6 | 3 | 5 | 9 | .
O=c1c2ccccc2nc(N/N=C/c2ccc(O)cc2)n1O | 4 | 3 | 9 | 0 | 6 | 5 | .
CN(CC(=O)Nc1ccc(Cl)c(C(F)(F)F)c1)C(=O)CCNC(=O)c1ccco1 | 2 | 4 | 1 | 10 | 5 | 9 | .
COC(=O)c1ccc(CNC(=O)COC(=O)c2ccc(N(C)C)cc2)cc1 | 1 | 44* | -3 | 8 | 9 | 6 | 40*
CC1CCC(NC(=O)COC(=O)c2ccc3ncsc3c2)CC1 (stereo not given) | 1 | 83* | 5 | 1 | 5 | -7 | 69*
Nc1cc(C(=O)OCC(=O)NCc2ccc(F)cc2)ccc1Cl | 2 | 55* | -4 | 1 | 11 | 10 | 44*
CS(=O)(=O)ON=C1CCN(S(=O)(=O)c2ccccc2)CC1 | 2 | 0 | -4 | 6 | 9 | -1 | .
Cn1cccc1CC(=O)NNC(=S)Nc1ccc(F)cc1 | 0 | 2 | 7 | 13 | -3 | 18 | .
CC(C)(C)C1CCC(=NOC(=O)c2ccc(F)cc2)CC1 (stereo not given) | -12 | 81* | -5 | 5 | 6 | 5 | 84*
